In all, about 2,400 compounds went through this assay and about 580 (24%) were called active. Only a sample is shown. Values without a mark were called inactive.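 Rule for the calls: active = activity change at or above the mean plus 3 SD of buffer wells without dofetilide, per plate; inactive = the rest.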
Each molecule was assayed against Potassium voltage-gated channel subfamily KQT member 2 (Rattus norvegicus) (UniProt O88943) (assay: rat KCNQ2 channel activation by compounds alone, confirmation, counter-screen for hERG block protector project, cell-based, CHO, FluxOR thallium flux (AID 1942;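 note: normalized value minus buffer-control mean plus three SD of buffer wells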)). Details: CHO-KCNQ2 cells, FluxOR thallium flux fluorescence; at 10 µM; active compounds read high.
Sequence of Potassium voltage-gated channel subfamily KQT member 2 (Rattus norvegicus) (O88943 whole entry, looked up): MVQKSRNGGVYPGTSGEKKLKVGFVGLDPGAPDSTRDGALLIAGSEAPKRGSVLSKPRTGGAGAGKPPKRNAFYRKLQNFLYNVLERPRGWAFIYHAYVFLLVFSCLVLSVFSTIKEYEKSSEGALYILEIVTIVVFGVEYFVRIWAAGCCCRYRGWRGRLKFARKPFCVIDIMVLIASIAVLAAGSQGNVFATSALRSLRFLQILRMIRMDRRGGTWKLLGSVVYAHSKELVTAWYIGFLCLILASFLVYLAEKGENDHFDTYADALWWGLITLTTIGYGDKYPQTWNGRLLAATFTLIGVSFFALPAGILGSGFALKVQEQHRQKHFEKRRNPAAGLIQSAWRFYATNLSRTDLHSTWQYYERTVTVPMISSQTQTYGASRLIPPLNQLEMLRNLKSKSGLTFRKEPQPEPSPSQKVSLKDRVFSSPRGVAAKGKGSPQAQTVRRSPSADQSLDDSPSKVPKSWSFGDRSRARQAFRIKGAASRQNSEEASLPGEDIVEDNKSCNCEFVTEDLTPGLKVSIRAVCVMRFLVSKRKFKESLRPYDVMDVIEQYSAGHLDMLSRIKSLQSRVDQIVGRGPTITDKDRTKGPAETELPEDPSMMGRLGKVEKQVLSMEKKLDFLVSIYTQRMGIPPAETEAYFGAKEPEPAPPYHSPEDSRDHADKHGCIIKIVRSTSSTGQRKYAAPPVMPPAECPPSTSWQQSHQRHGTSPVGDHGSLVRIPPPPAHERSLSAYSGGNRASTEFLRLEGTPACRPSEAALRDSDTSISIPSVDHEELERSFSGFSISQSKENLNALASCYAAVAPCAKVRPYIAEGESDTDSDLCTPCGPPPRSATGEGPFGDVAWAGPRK
`Cn1sc(NC(=O)c2cccc(Cl)c2)nc1=O` gave an activity change, less the hit threshold of -5.4%. In the case of `N#C/C(=C\c1ccc(-c2ccccc2Cl)o1)C(=O)Nc1nc2ccccc2s1`, the activity change, less the hit threshold was -10.9%. `CC1CCCC(C)N1S(=O)(=O)c1ccc(NC(=O)CCn2cnc3ccccc3c2=O)cc1` (stereo not given) was tested, and the activity change, less the hit threshold was -11.1%. Molecule `CCC1=NN(C(=O)c2ccc(Cl)cc2)C(O)(c2ccc(C)cc2)C1` (stereo not given) has an activity change, less the hit threshold of -12.6%. Work on `Fc1ccc(-n2cc(-c3ccccc3)c3c(=S)nc[nH]c32)cc1` yielded an activity change, less the hit threshold of -9.7%. With `O=C(O)CCCn1cc(NC(=O)COc2ccc(F)cc2)cn1` the activity change, less the hit threshold was -25.3%. For `O=C(O)Cc1cc(I)c(Oc2ccc(O)c(I)c2)c(I)c1`, the activity change, less the hit threshold was 93.7% (active). `Cn1cc(/C=N/n2cnc3scc(-c4ccc(Cl)cc4)c3c2=O)c2ccccc21` gave an activity change, less the hit threshold of -18.8%. Molecule `COc1ccc(C(=O)CC(=O)C(=O)Nc2ccccc2OC)cc1` has an activity change, less the hit threshold of -10.2%. Work on `COc1cc(Br)cc(/C=N/NC(=O)Cc2ccccc2)c1O` yielded an activity change, less the hit threshold of -9.1%. `O=C(COc1coc(CN2CCc3ccccc3C2)cc1=O)Nc1cccc(Cl)c1` showed an activity change, less the hit threshold of -26%. `CCCCC1(O)CC(C(F)(F)F)=NN1C(=O)COc1ccccc1` (stereo not given) was tested, and the activity change, less the hit threshold was -22.2%. Molecule `O=C(COc1ccc(Cl)cc1)NNC(=O)C(=O)NC1CCCCC1` has an activity change, less the hit threshold of -11.2%. `COC(=O)c1c(NC(=O)CN2CCOCC2)sc2c1CCC(C)C2` (stereo not given) gave an activity change, less the hit threshold of -9.9%. `COc1cc(S(=O)(=O)NCC2COCCO2)ccc1-n1cnnn1` (stereo not given) showed an activity change, less the hit threshold of -13.9%. In the case of `COC(=O)C1=NN(C(=O)c2cccc(Br)c2)C(O)(c2ccc(Cl)cc2)C1` (stereo not given), the activity change, less the hit threshold was 134% (active). With `COc1ccc(-c2csc(NC(=S)NC(=O)c3cccs3)n2)cc1OC` the activity change, less the hit threshold was -5.3%. In the case of `COC(=O)c1sccc1NS(=O)(=O)c1ccc(F)cc1F`, the activity change, less the hit threshold was -1.9%. `C=CCNC(=O)c1ccccc1NC(=O)COc1ccc(OC)cc1` was tested, and the activity change, less the hit threshold was -11.7%. `Cc1ccccc1NC1=NC(=S)N(c2ccccc2)C12CCCCC2` was tested, and the activity change, less the hit threshold was 11.4% (active). `S=C(NCc1ccco1)N1CCN(c2nc(-c3ccccc3)cs2)CC1` was tested, and the activity change, less the hit threshold was -24.1%. With `CCc1nnc(NC(=O)COc2ccc([N+](=O)[O-])cc2)s1` the activity change, less the hit threshold was -12.5%. `Cc1cccc(C(=O)NNC(=S)NC(=O)c2ccccc2)c1` gave an activity change, less the hit threshold of -4.5%. For `COCC(=O)N(Cc1ccco1)c1nnc(C2CCOC2)s1` (stereo not given), the activity change, less the hit threshold was -22.7%. With `COc1ccc(/C=C2\SC(c3ccc(C)cc3)=NC2=O)cc1OC` the activity change, less the hit threshold was -17.7%. `CCc1cccc2c1NC(=O)C2(O)CC(=O)c1cccs1` (stereo not given) showed an activity change, less the hit threshold of -20.9%. `COc1ccccc1NC(=O)C1CCCN1C(=O)Nc1ccc(F)cc1` (stereo not given) was tested, and the activity change, less the hit threshold was -19.8%. In the case of `Cc1ccc(NC(=O)CSc2nnc(C3CC3)n2CC2CCCO2)c(C)c1` (stereo not given), the activity change, less the hit threshold was -18.6%. In the case of `COc1ccc(C(=O)NC(=S)N(Cc2ccccc2)Cc2ccccc2)cc1`, the activity change, less the hit threshold was 28.4% (active). With `Cc1ccc(C(=O)NC(C)c2ccc(C)c(C)c2)s1` (stereo not given) the activity change, less the hit threshold was 24.3% (active). In the case of `COCCNC(=O)C(c1ccc(C)o1)N(Cc1ccc(OC)cc1)C(=O)Cn1nnc2ccccc21` (stereo not given), the activity change, less the hit threshold was 19.1% (active). Work on `CCN(CC)c1ccc(NC(=S)NC(=O)c2cccs2)cc1` yielded an activity change, less the hit threshold of -9.5%. Molecule `O=C1CCN(S(=O)(=O)c2ccc(Cl)cc2)CCN1` has an activity change, less the hit threshold of -21.6%. `Nc1ccc(C(=O)OCC(=O)N2CCN(C(=O)c3ccco3)CC2)cc1[N+](=O)[O-]` showed an activity change, less the hit threshold of -23.4%. `S=C(Nc1ccccc1)Nc1nc2ccccc2n1CCOc1ccccc1` gave an activity change, less the hit threshold of -19.7%. With `Cc1ccc2c(c1)N(CCC(=O)NCc1cccnc1)C(=O)CO2` the activity change, less the hit threshold was -10.8%. Work on `CCC[C@H]1COCCS(=O)(=O)N1Cc1ccc(Br)cc1` yielded an activity change, less the hit threshold of -9.4%. Molecule `CC(=O)Cn1c(=O)c2c(nc3n2CCCN3Cc2ccccc2)n(C)c1=O` has an activity change, less the hit threshold of -11.9%. With `CCCn1c(=S)[nH]c2sc3c(c2c1=O)CCCC3` the activity change, less the hit threshold was 72% (active). Molecule `O=[N+]([O-])c1cccc(/C=C/c2nc(C=Nc3ccccc3)c(O)o2)c1` has an activity change, less the hit threshold of -18.2%. For `C=CCSc1nc2sc3c(c2c(=O)n1CC)CCc1ccccc1-3`, the activity change, less the hit threshold was 11.4% (active). `c1ccc(OCc2nn3c(Cn4cnc5ccccc54)nnc3s2)cc1` gave an activity change, less the hit threshold of -20.8%. With `COC(=O)c1cc(-c2ccc(C)cc2)n[nH]1` the activity change, less the hit threshold was -3.5%. With `Cc1ccccc1Cn1c(O)c(N=NC(=S)Nc2ccccc2F)c2ccccc21` the activity change, less the hit threshold was -20.7%. `N#C/C(=N\Nc1ccccc1F)c1nc(-c2ccccc2)cs1` was tested, and the activity change, less the hit threshold was -27.5%. With `S=c1nc(C2CCCCC2)n(-c2ccccc2)[nH]1` the activity change, less the hit threshold was 41.2% (active). `CCc1ccc(NC(=O)C(=O)NNC(=O)COc2cccc(OC)c2)cc1` was tested, and the activity change, less the hit threshold was 14.3% (active). In the case of `CCN1C(=O)/C(=C\c2ccc(-c3cccc(C(=O)OC)c3)o2)SC1=Nc1ccc(C(=O)O)cc1`, the activity change, less the hit threshold was -22.8%. For `Cc1[nH]n(-c2ccccc2)c(=O)c1N=Nc1ccc(C(N)=O)cc1`, the activity change, less the hit threshold was -25.6%. Work on `O=C(Nc1ccc(Cl)cc1)Nn1cnnc1` yielded an activity change, less the hit threshold of -22.2%.

Source: PubChem BioAssay AID1942 (Johns Hopkins Ion Channel Center, 2009)
